# Columns and labels:
# Conditions in all cases: Compound Concentration (nM):1000
# BRSK2 = test system: BRSK2
# BTK = test system: BTK
# BUB1 = test system: BUB1
# CAMK1B = test system: T1, CAMK1B
# T1 construct: gene PNCK
# CAMK1D = test system: CAMK1D
# CAMK1G = test system: CAMK1G
# CAMK1 = test system: CAMK1
# CAMK2A = test system: CAMK2A
# CAMK2B = test system: CAMK2B
# CAMK2D = test system: CAMK2D
# CAMK2G = test system: CAMK2G
# CAMK4 = test system: CAMK4
# CAMKK1 = test system: CAMKK1
# CAMKK2 = test system: CAMKK2
# CASK = test system: CASK
# CDC2L1 = test system: T2, CDC2L1
# T2 construct: gene CDK11B
# CDC2L2 = test system: CDC2L2
# CDC2L5 = test system: T3, CDC2L5
# T3 construct: gene CDK13
# CDK11 = test system: T4, CDK11
# T4 construct: gene CDK19
# CDK2 = test system: CDK2
# 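Also: KINOMEscan scanMAX binding as percent activity remaining versus control; lower means stronger binding.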
SMILES,Percent Control (BRSK2),Percent Control (BTK),Percent Control (BUB1),Percent Control (CAMK1B),Percent Control (CAMK1D),Percent Control (CAMK1G),Percent Control (CAMK1),Percent Control (CAMK2A),Percent Control (CAMK2B),Percent Control (CAMK2D),Percent Control (CAMK2G),Percent Control (CAMK4),Percent Control (CAMKK1),Percent Control (CAMKK2),Percent Control (CASK),Percent Control (CDC2L1),Percent Control (CDC2L2),Percent Control (CDC2L5),Percent Control (CDK11),Percent Control (CDK2)
CCc1ccc(Oc2nccc(-c3c(-c4ccc(F)cc4)ncn3C3CCNCC3)n2)cc1 [SB-242719],100%,100%,73%,100%,86%,100%,90%,67%,63%,100%,100%,100%,100%,100%,83%,89%,66%,100%,95%,100%
COc1ccccc1-c1cc(/C=C2\C(=O)Nc3ncc(Br)cc32)cc(Br)c1O [GW442130X],100%,99%,73%,78%,100%,100%,100%,85%,88%,100%,100%,94%,100%,100%,100%,100%,100%,91%,62%,89%
NS(=O)(=O)c1ccc(N/N=C2\C(=O)Nc3ccc(C(=O)NCCc4c[nH]cn4)cc32)cc1 [GW300660X],89%,100%,54%,85%,100%,100%,100%,100%,100%,100%,100%,100%,100%,100%,100%,100%,100%,79%,100%,
COc1cc(C)c(N(C)C(=O)CN(C)C)cc1Nc1nc(Nc2cccc(F)c2C(N)=O)c2cc[nH]c2n1 [GSK2219385],93%,100%,90%,85%,87%,95%,97%,89%,93%,82%,98%,80%,97%,94%,100%,100%,100%,50%,92%,100%
NS(=O)(=O)c1ccc(N/N=C2\C(=O)Nc3ccc(C(=O)NCc4ccncc4)cc32)cc1 [GW300657X],94%,89%,49%,70%,80%,88%,85%,66%,78%,81%,82%,100%,45%,65%,78%,100%,82%,24%,100%,39%
COc1ccc2c(-c3ccnc(Nc4cccc(OC(F)(F)F)c4)n3)cnn2n1 [GW810372X],77%,84%,86%,100%,100%,100%,100%,100%,100%,100%,100%,100%,91%,81%,96%,100%,100%,100%,100%,100%
Cc1cc(O)cc(C)c1/C=C/c1cncc(C(N)=O)c1 [GW435821X],50%,100%,100%,100%,100%,100%,91%,100%,100%,100%,100%,100%,100%,100%,77%,100%,97%,100%,100%,100%
COc1cc2ncn(-c3cc(O[C@H](C)c4ccccc4Cl)c(C(N)=O)s3)c2cc1OC [GSK237701A],47%,53%,56%,87%,91%,93%,86%,89%,100%,82%,88%,100%,92%,43%,88%,100%,97%,75%,84%,
CCS(=O)(=O)c1ccc(OC)c(Nc2ncc(-c3cccc(F)c3)o2)c1 [GW621970X],89%,71%,100%,100%,100%,100%,100%,85%,100%,100%,100%,100%,100%,100%,90%,100%,99%,100%,100%,100%
O=C(Nc1n[nH]c2nc(-c3ccc(O)cc3)c(Br)cc12)C1CC1 [SB-725317],47%,97%,94%,100%,100%,100%,100%,93%,97%,100%,100%,100%,100%,100%,100%,100%,100%,90%,100%,51%
C/C(Nc1ccc(S(N)(=O)=O)cc1)=C1/C(=O)Nc2ccccc21 [GW335962X],81%,83%,90%,79%,83%,86%,52%,79%,72%,100%,95%,100%,76%,82%,87%,100%,81%,65%,100%,87%
Cl.O=S1CCN(Cc2ccc(-c3ccc4ncnc(Nc5ccc(OCc6ccccc6)c(F)c5)c4c3)o2)CC1 [GW576924A],85%,100%,100%,100%,100%,100%,100%,100%,100%,100%,100%,100%,100%,100%,100%,100%,100%,100%,100%,100%
Cl.O=C(Nc1ccc(Oc2ccc3[nH]c(NC(=O)c4ccco4)nc3c2)cc1)Nc1cc(C(F)(F)F)ccc1F [GW683134A],98%,95%,95%,100%,100%,100%,59%,85%,79%,100%,100%,90%,100%,100%,100%,100%,100%,95%,13%,96%
COc1cc(C=NNc2ncnc3c2cnn3-c2ccccc2)ccc1O [GW513184X],73%,100%,81%,100%,100%,100%,100%,97%,100%,100%,100%,100%,100%,100%,64%,100%,100%,96%,100%,66%
COC(=O)Nc1nc2ccc(Oc3ccc(NC(=O)Nc4cc(C(F)(F)F)ccc4F)cc3)cc2s1.Cl [GW693917A],93%,72%,65%,75%,90%,100%,88%,93%,88%,98%,100%,100%,100%,100%,93%,98%,78%,19%,5.3%,65%
COc1cc2ncnc(Nc3ccc4c(cnn4Cc4ccccc4)c3)c2cc1OC.Cl [GW282449A],100%,40%,100%,100%,100%,100%,100%,100%,100%,100%,100%,100%,100%,100%,93%,100%,100%,100%,100%,100%
NS(=O)(=O)c1ccc(N/N=C2\C(=O)Nc3ccc(Cl)cc32)cc1 [GW280670X],86%,100%,100%,100%,100%,100%,100%,100%,100%,100%,100%,100%,100%,100%,100%,100%,100%,100%,100%,83%
CN(C)CCNC(=O)Nc1ccc(N(C)c2ccnc(Nc3ccc(CS(C)(=O)=O)cc3)n2)cc1.Cl [GW830900A],96%,74%,55%,93%,91%,100%,100%,92%,84%,93%,100%,100%,99%,93%,91%,100%,89%,100%,100%,98%
CC(C)COC(=O)c1ccc2c(c1)/C(=C/Nc1ccc(S(N)(=O)=O)cc1)C(=O)N2 [GW416981X],88%,100%,9.8%,92%,100%,100%,100%,29%,71%,72%,100%,100%,97%,100%,95%,100%,100%,65%,100%,15%
Cl.O=C(O[C@H]1CN[C@H](C#Cc2cc3ncnc(Nc4ccc5c(cnn5Cc5ccccc5)c4)c3s2)C1)N1CCOCC1 [GSK200398A],100%,77%,45%,69%,100%,100%,100%,94%,84%,95%,96%,100%,87%,86%,100%,87%,100%,97%,92%,97%

# — paper PMC7826789 (International Journal of Molecular Sciences, 2021)
